PubChem BioAssay AID651820 (National Center for Advancing Translational Sciences (NCATS), 2012)
Screen size: about 340,000 compounds; about 12,000 (3.5%) were called active. Where a call stands in place of a potency, no number is given. Another 18% or so got no clear call; they are omitted. Only a selection was taken, and actives are over-represented in it overall. A number with no mark means an inactive call. Calls come from the whole dose curve; as a rule, active = well fitted inhibition curve with a large enough effect; inconclusive = small, poorly fitted or top-dose-only effect, or another doubt; inactive = no such curve, though single readings can be large or run the other way.

Experiment: qHTS Assay for Inhibitors of Hepatitis C Virus (HCV)
Conditions: Huh7.5.1 HCVcc-Cre infection, luciferase reporter, 44 h; series mostly up to 41.8 µM
How it was run: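 Infectious HCVcc-Cre (~0.5 moi) was added to cells just after compound, with cells seeded 4 h earlier at 1,000 per well. Luciferase activity after 44 h culture reported infection; substrate was incubated 15 min at room temperature before reading.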
Potency is the fitted concentration of half-maximal effect.

| Structure (SMILES) | Potency | activity change, negative = inhibition |
| --- | --- | --- |
| Clc1ccc(Cn2ncc3c(NCc4cccnc4)ncnc32)cc1 | 11.2 µM (active) | – |
| Cc1ccc(C)c(OCC(=O)NNC(=O)C2CCC2)c1 | inactive | – |
| Cc1[nH]c(=O)c(C(=O)/C=C/c2ccccc2)c2c1CCCC2 | 14.1 µM (active) | – |
| O=C(NCC1(N2CCCCC2)CCCCC1)c1cccc(S(=O)(=O)Nc2ccccc2Cl)c1 | inactive | – |
| Cc1n[nH]c(=O)c2c(NC(=O)COC(=O)c3ncc(Cl)c(Cl)c3Cl)oc(C)c12 | inactive | – |
| CCN1C(=O)N[C@@H](c2ccccc2)C(C(=O)OC)=C1C | inactive | – |
| CC(=O)Nc1ccc(S(=O)(=O)Oc2ccc(Br)cc2C(=S)N2CCOCC2)cc1 | inactive | – |
| O=C1CSc2ccc(C(=O)NCc3ccccn3)cc2N1 | inactive | – |
| COc1ccc(NC(=O)Nc2ccc3c(c2)C(=O)N([C@H](C)CO)C[C@H](C)[C@@H](CN(C)C(=O)Nc2ccc4c(c2)OCO4)O3)cc1 | inactive | – |
| O=C(NCc1ccccc1Cl)C1CCN(S(=O)(=O)N2CCOCC2)CC1 | inactive | – |
| CCOc1ccc(C(=O)Nc2cc(OC)ccc2OC)cc1 | 8.91 µM (active) | – |
| CCN(CC)CCNC(=O)Cn1cnc2sc(C)c(S(=O)(=O)N3CCOCC3)c2c1=O | inactive | – |
| Brc1ccccc1/C=N/Nc1nc2ccccc2o1 | inactive | – |
| CCC1([N+](=O)[O-])COC(c2ccc(C(C)C)cc2)OC1 (stereo not drawn) | inactive | – |
| Cc1ccc(NC(=O)C(C)OC(=O)C2CC3CCCC(C2)C3=O)cc1S(=O)(=O)N1CCOCC1 (stereo not drawn) | inactive | – |
| CCC(CO)Oc1cc(NC(=O)c2cccc(F)c2)c2ncn(C(C)C)c2c1 (stereo not drawn) | 0.562 µM (active) | – |
| O=C(NCc1ccccc1Cl)c1ccc2c(=O)n(CC3CCCO3)c(=S)[nH]c2c1 (stereo not drawn) | 6.31 µM (active) | – |
| Cn1c(/C(C#N)=C2/CCCCCN2)nc2ccccc21 | inactive | – |
| Cc1ccc(S(=O)(=O)N2CC(O)C[C@H]2C(=O)OCC(=O)Nc2ccc(N3CCOCC3)cc2)cc1C (stereo partly drawn) | inactive | – |
| Cc1cc(NC(=O)COc2ccccc2C#N)no1 | inactive | – |
| O=c1ccn([C@@H]2O[C@H](CNS(=O)(=O)c3cc4ccccc4s3)[C@@H](O)[C@H]2O)c(=O)[nH]1 | inactive | – |
| COc1ccc(OCC(=O)NNC(=O)C2CCC2)cc1 | inactive | – |
| O=c1c(Cl)c(NC2CC2)cnn1-c1ccccc1 | inactive | – |
| CCOc1ccc(C(CC(=O)O)NC(=O)C23CC4CC(CC(C4)C2)C3)cc1OC (stereo not drawn) | inactive | – |
| O=[N+]([O-])c1ccc(C=NN=Cc2ccc([N+](=O)[O-])cc2)cc1 | inactive | – |
| Cc1ccc(CSc2nc3[nH]ncc3c(=O)[nH]2)cc1 | inactive | – |

| Structure (SMILES) | Potency | activity change, negative = inhibition |
| --- | --- | --- |
| COC(=O)c1ccc(C(=O)OC)c(NC(=S)N2CCN(c3cc(Cl)ccc3C)CC2)c1 | inactive | – |
| CON(C)S(=O)(=O)c1ccc2c(c1)NC(=O)C1CCCN21 (stereo not drawn) | 8.91 µM (active) | – |
| COc1ccccc1-n1cnc2cc(C(=O)NCC3CCCO3)ccc21 (stereo not drawn) | inactive | – |
| Cc1cc2oc(=O)cc(-c3ccccc3)c2c(C)c1-c1ccc(OC(F)(F)F)cc1 | – | -14.5% [at 8.37 µM] |
| Cc1cc(C(C)(C)C)n2nc(C)c(-c3ccccc3)c2n1 | inactive | – |
| CCOc1cc(N2CCOCC2)c(OCC)cc1NC(=O)COC(=O)[C@H](Cc1c[nH]c2ccccc12)NC(C)=O | inactive | – |
| O=C(c1ccc(Cl)nc1)N1CCN(S(=O)(=O)c2ccc3c(c2)OCCO3)CC1 | inactive | – |
| CCc1noc(C)c1C(=O)Nc1nc2ccc(OC)cc2s1 | inactive | – |
| COc1cccc(CNC(=O)c2n[nH]c3ccccc23)c1 | inactive | – |
| CC1(C)Cc2cccc(OCC(=O)NCc3ccccc3)c2O1 | inactive | – |
| Cc1ccc(S(=O)(=O)Nc2ccc(F)c(S(=O)(=O)N3CCOCC3)c2)cc1 | inactive | – |
| COc1ccccc1-c1nn(Cc2ccccc2)cc1C(=O)N1CCN(c2ncccn2)CC1 | inactive | – |
| COc1ccc2[nH]c3c(=O)n(Cc4ccco4)cnc3c2c1 | inactive | – |
| CCCOc1ccc(C(=O)C(CCC(CNCC)C(=O)c2ccc(OCCC)cc2)CNCC)cc1 (stereo not drawn) | 5.01 µM (active) | – |
| O=C(Nc1cc(Cl)ccc1N1CCOCC1)c1ccc(N2CCCC2=O)cc1 | 35.5 µM (active) | – |
| CSc1ccccc1C(=O)OCC(=O)N1CCN(C(C)=O)CC1 | inactive | – |
| COCCN(C(=O)C(C)N1C(=O)c2ccccc2C1=O)c1c(N)n(CC(C)C)c(=O)[nH]c1=O (stereo not drawn) | inactive | – |
| CCOc1ccc(C(CC(=O)O)NC(=O)Cc2ccccc2)cc1OC (stereo not drawn) | inactive | – |
| CC1CCCCC1NC(=O)c1cc(=O)[nH]c2ccccc12 (stereo not drawn) | inactive | – |
| COc1ccc(NS(=O)(=O)c2ccc(C(=O)Nc3c(C)n(C)n(-c4ccccc4)c3=O)cc2)cc1 | inactive | – |
| CCN(C(=O)CN1C(=O)/C(=C/c2ccc(F)cc2)SC1=S)C1CCS(=O)(=O)C1 (stereo not drawn) | inactive | – |
| O=C(COC(=O)c1ccccc1Cl)NC1CCCCCCC1 | inactive | – |
| O=C(NCCc1ccccc1)c1c[nH]c2ccc(F)cc2c1=O | inactive | – |
| Cc1ccccc1CSCCNC(=O)c1ccc(N(C)S(=O)(=O)c2ccccc2)cc1 | 10 µM (active) | – |
| Cc1ccc(/C=C/C(=O)OCC(=O)NCc2ccc(Cl)cc2)o1 | inactive | – |
| c1coc(CNc2ncnc3ccccc23)c1 | 3.55 µM (active) | – |

| Structure (SMILES) | Potency | activity change, negative = inhibition |
| --- | --- | --- |
| CCCn1c(=O)c(-c2ccccc2)c(O)c2ccccc21 | inactive | – |
| Cc1ccc(C)c(N2CCN(C(=O)CCc3nc4ccccc4[nH]3)CC2)c1 | – | 3.71% [at 8.37 µM] |
| COCC(C)NCc1cc(Br)ccc1OC (stereo not drawn) | inactive | – |
| CCc1nnc(NS(=O)(=O)c2ccc(NC(=O)c3cccc(OC(F)(F)C(F)F)c3)cc2)s1 | inactive | – |
| CCC(=O)N1c2ccc(S(=O)(=O)NCc3ccco3)cc2CC1C (stereo not drawn) | inactive | – |
| CC(C)(C)NS(=O)(=O)NC(=O)C1=C(N2CCCC2)COC1=O | inactive | – |
| Cc1cccc(NC(=O)Nc2nnc(-c3ccccc3)o2)c1 | inactive | – |
| Cc1ccc(N(Cc2cc3ccccc3[nH]c2=O)C(=O)c2cccs2)cc1 | inactive | – |
| CSCCC(NS(=O)(=O)c1ccc(C)cc1)C(=O)N(C)CC(=O)Nc1ccccc1Br (stereo not drawn) | inactive | – |
| COc1cc(CN2CCC(C(N)=O)CC2)ccc1OCc1ccccc1 | inactive | – |
| O=C(CN1C(=O)NC2(CCCCCCC2)C1=O)NCc1ccc(F)cc1 | inactive | – |
| O=c1c2ccccc2ncn1CCc1ccncc1 | inactive | – |
| CC(Nc1nc(N2CCN(CCO)CC2)nc2ccccc12)c1ccccc1 (stereo not drawn) | inactive | – |
| O=C1CCCN2N=C(SCC(=O)Nc3ccc(Br)cc3)SC2=N1 | inactive | – |
| O=C(NNC(=O)c1cc(-c2ccccc2Cl)nc2ccccc12)c1csc(N2CCOCC2)n1 | inactive | – |
| O=C(NCc1ccncc1)C1CCCN(S(=O)(=O)c2ccc(Br)cc2)C1 (stereo not drawn) | inactive | – |
| CC(=O)Nc1ccc(-c2csc(NC(=O)Nc3ccccc3)n2)cc1 | 10 µM (active) | – |
| COc1ccc(CCOC2OC(CO)C(OC(=O)/C=C/c3ccc(O)c(OC)c3)C(O[C@H]3O[C@@H](C)[C@H](O)[C@@H](O)[C@H]3O)C2O)cc1O (stereo partly drawn) | inactive | – |
| O=C1[C@@H](c2ccccc2)[C@@H](c2ccccc2)N1c1cccnc1 | 5.01 µM (active) | – |
| O=C(O)c1ccc(Cn2cnc3c(=S)nc[nH]c32)cc1 | inactive | – |
| Cc1ccc(C(=O)Nc2nnc(-c3cccs3)s2)cc1C | inactive | – |
| CC[C@@H](C)[C@@H]1CN([C@@H](C)CN2CCC[C@H]2CN2C(N)=NC[C@H]2C(C)C)C(=N)N1CCc1ccc(Cl)c(Cl)c1 | inactive | – |
| O=C1NC(Cc2ccc(O)cc2)c2nc3ccc(Cl)cc3c(=O)n2-c2ccccc21 (stereo not drawn) | inactive | – |
| CCOC(=O)C1CCCN(C(=O)/C=C/c2ccc(OC)cc2)C1 (stereo not drawn) | inactive | – |
| COc1ccc(S(=O)(=O)NC(C)C)cc1C(=O)NC1CCCCC1 | inactive | – |
| Cn1nnnc1SCC(=O)Nc1sccc1C(N)=O | inactive | – |

| Structure (SMILES) | Potency | activity change, negative = inhibition |
| --- | --- | --- |
| CCN(CC)P(=O)(Nc1ccc(SC(F)F)cc1)c1ccc(N(C)C)cc1NC(=O)c1ccco1 (stereo not drawn) | 22.4 µM (active) | – |
| Cn1c(C(=O)NCCN2CCc3ccccc3C2)cc2c(=O)[nH]c3ccccc3c21 | inactive | – |
| COc1cccc(-c2cc3nc4c(c(N5CCC6(CC5)OCCO6)n3n2)CCCC4)c1 | 12.6 µM (active) | – |
| CCCCn1c(N)c(N(CC(C)C)C(=O)CSc2ccc([N+](=O)[O-])cc2)c(=O)[nH]c1=O | inactive | – |
| NC(CSC1(c2ccccc2)c2ccccc2-c2ccccc21)C(=O)O (stereo not drawn) | inactive | – |
| COc1ccc2nc(N3C(=O)C(O)=C(C(=O)c4ccco4)C3c3ccco3)sc2c1 (stereo not drawn) | inactive | – |
| CC(=O)c1cc(CN2CCC(n3nccc3NC(=O)c3ccccc3Cl)CC2)cs1 | inactive | – |
| Cc1ccc(NS(=O)(=O)c2ccc(-c3coc(C)n3)cc2)c(C)c1 | 11.2 µM (active) | – |
| Cc1ccc(C(CC(=O)O)Nc2nc(N3CCCCC3)nc(N3CCCCC3)n2)cc1 (stereo not drawn) | inactive | – |
| COc1ccccc1CNC(=O)CCCN1C(=O)NC2(CCCC2)C1=O | inactive | – |
| CC(NC(=O)COC(=O)CCC(=O)c1ccc(Cl)cc1)c1ccccc1 (stereo not drawn) | inactive | – |
| COc1cccc(CC2(CO)CCCN(Cc3ccc(OC(F)F)cc3)C2)c1 (stereo not drawn) | inactive | – |
| CCC(C)N(C(=O)CSc1nnnn1-c1ccccc1OC)C1CCS(=O)(=O)C1 (stereo not drawn) | inactive | – |
| Cc1cc(C)c(-c2c(O)c3ccccc3n(C)c2=O)c(C)c1 | 11.2 µM (active) | – |
| O=C(Nc1cccc(-c2cccc(Cl)c2)c1)C1CCN(C2CCC2)CC1 | 12.6 µM (active) | – |
| Cc1csc(NC(=O)c2ccc(C)s2)n1 | inactive | – |
| COc1cccc(NC(=O)c2ccccc2SC)c1 | inactive | – |
| N#CC1(Nc2ccc(-c3ccc(Cl)cc3)cc2)CCCC1 | inactive | – |
| COc1ccc(OCCCC(=O)OC(C)C(=O)Nc2ccccc2[N+](=O)[O-])cc1 (stereo not drawn) | inactive | – |
| O=C(CCN1c2ccccc2Sc2ccccc21)Nc1ccccc1 | 12.6 µM (active) | – |
| CC(C)OCCCNc1ncnc2c1[nH]c1ccc(F)cc12 | 12.6 µM (active) | – |
| CN1CCC(N(C)S(=O)(=O)c2ccc(NC(=O)c3cccc(C#N)c3)cc2)CC1 | inactive | – |
| COc1cc(-c2n[nH]c(=S)n2Cc2ccccc2)cc(OC)c1OC | inactive | – |
| C[C@@H]1NS(=O)(=O)c2cc(Cl)ccc2O[C@@H]1c1ccccc1 | inactive | – |
| O=C(NCCSc1ncc(-c2ccccc2)[nH]1)c1ccco1 | – | -7.56% [at 8.37 µM] |
